From PubChem BioAssay (EPA / NIEHS)
Values joined by “and” are separate entries in the source; they are usually repeats but may differ in a detail not shown here. Equal entries are not always repeated. Where a structure was tested more than once in an assay, its records may differ in their call. Active and inactive are the calls of the source. Rule for the calls: active = hit-call score of the fitted dose curve at least 0.9, where 1 is the maximum; inactive = score below 0.9.

read-out: Interleukin-8 (IL8), CXCL8 (gene 3576); assay: BSK_hDFCGF_IL8: BioMAP Diversity Plus: hDFCGF Assay for Interleukin-8 (IL8) Biomarker Activity (AID 2283058); settings: primary human foreskin fibroblasts; actives raise or lower the signal
Procedure: BSK_hDFCGF is a cell-based, multiplexed-readout assay that uses foreskin fibroblast, a human skin primary cell, with measurements taken at 24 hours after chemical dosing in a 96-well plate.BSK_hDFCGF_IL8 is an assay component measured in the BSK_hDFCGF assay. It measures IL-8 antibody related to regulation of gene expression using ELISA technology.Data from the assay component BSK_hDFCGF_IL8 was analyzed into 1 assay endpoint. This assay endpoint, BSK_hDFCGF_IL8, was analyzed with bidirectional fitting relative to DMSO as the negative control and baseline of activity. Using a type of binding reporter, gain or loss-of-signal activity can be used to understand changes in the signaling as they relate to the gene CXCL8. Furthermore, this assay endpoint can be referred to as a primary readout, because this assay has produced multiple assay endpoints where this one serves a signaling function. To generalize the intended target to other relatable targets, this assay endpoint is annotated to the cytokine intended target family, where the subfamily is interleukins.
The levels of cell surface (or secreted, indicated by the prefix "s") biomarker endpoints were measured by ELISA. Overt cytotoxicity to cells in confluent adherent cultures (all systems other than the BT system) was assessed by measuring total protein levels using sulforhodamine B (SRB) staining in parallel cultures at the time of biomarker measurements, indicated as SRB endpoints. For proliferation assays for adherent cell types, individual cell types are cultured at sub-confluence and relative cell numbers quantified by SRB staining at time points optimized for each system (48 h: 3C and CASM3C systems; 72 h: BT and HDF3CGF systems; 96 h: SAg system). SRB was performed by staining cells with 0.1% SRB after fixation with 10% TCA and reading wells at 560 nm.Viability and proliferation of PBMC (T cells) was quantified by Alamar Blue reduction for the SAg and BT systems. For PBMC viability (referred to as PBMC Cytotoxicity within the assay endpoint names), cells were plated (75,000/well in a 96-well plate) and then chemical samples added for 1 h before addition of activators, SEB and TSST-1 (20 ng/mL final concentration each). Cells were incubated for 90 h. Then, Alamar Blue (20 uL/well) (Invitrogen, Cat DAL1100) was added for 6 h, and the plates were read with a fluorescence microplate reader at 546/580 nm (excitation/emission). For PBMC proliferation, cells were plated and activated as above but incubated for only 16 h prior to addition of Alamar Blue. Plates were read after 6 h.

| Structure (SMILES) | AC50 | outcome |
| --- | --- | --- |
| Cc1cc(CCN2CCN(c3nsc4ccccc34)CC2)cc2c1NC(=O)CC2(C)C | 11.3 µM (active) | – |
| O=c1c(-c2ccc(O)cc2)coc2cc(O)ccc12 | – | inactive |
| CC(C)CCCCCCOC(=O)CCCCC(=O)OCCCCCCC(C)C | – | inactive |
| c1ccc2c(c1)ccc1ccccc12 | – | inactive |
| NC(=O)N1C(=O)C(C(=O)c2cc(Cl)cs2)c2cc(F)c(Cl)cc21 (stereo not given) | 16.6 µM (active) | – |
| CCCCC(CC)COC(=O)CCCCC(=O)OCc1ccccc1 (stereo not given) | – | inactive |
| CC(=O)CC(C)(C)O | – | inactive |
| CN(C)C=O | – | inactive |
| CCCCCCCCC(=O)O | – | inactive |
| CC(C)(C)c1cccc(C(C)(C)C)c1O | 36.8 µM (active) | – |
| CN1CCC[C@H]1c1cccnc1 | – | inactive |
| CC(C)(C)c1cc(C(C)(C)C)c(O)c(C(C)(C)C)c1 | 31.5 µM (active) | – |
| CCC(=C(c1ccc(O)cc1)c1ccc(OCCN(C)C)cc1)c1ccccc1 | 12.8 µM (active) | – |
| CC(C)(C)c1ccc(O)c(C(C)(C)C)c1 | 12.5 µM (active) | – |
| O=[N+]([O-])c1ccc(O)cc1 | – | inactive |
| CN1CCN(c2ccccc2/C=C2\SCCN(c3ccc(Cl)c(Cl)c3)C2=O)CC1 | 32.3 µM (active) | – |
| Nc1cccc2c(N)cccc12 | – | inactive |
| OCCC(F)(F)C(F)(F)C(F)(F)C(F)(F)C(F)(F)C(F)(F)F | 46.4 µM (active) and 57.9 µM (active) | inactive |
| CCCCCCCCOC(=O)CCCCCCCCC(=O)OCCCCCCCC | – | inactive |

| Structure (SMILES) | AC50 | outcome |
| --- | --- | --- |
| CCc1ccc(CCOc2ccc(CC3SC(=O)NC3=O)cc2)nc1 (stereo not given) | – | inactive |
| c1ccc2c(c1)Cc1ccccc1-2 | – | inactive |
| CCCCC(CC)COC(=O)CCCCC(=O)OCC(CC)CCCC (stereo not given) | – | inactive |
| CCCCCCC(=O)O | – | inactive |
| CC(=O)NC1(c2cccc(F)c2)CCN(CC[C@@]2(c3ccc(Cl)c(Cl)c3)CN(c3ccccc3)C(=O)CO2)CC1 | 25.9 µM (active) | – |
| CCCCCCCC(=O)O | – | inactive |
| CCCOC(=O)c1ccc(O)cc1 | – | inactive |
| Oc1cc2ccccc2c2ccccc12 | 3.94 µM (active) | – |
| COC(=O)CCCCC(=O)OC | – | inactive |
| OCCC(F)(F)C(F)(F)C(F)(F)C(F)(F)C(F)(F)C(F)(F)C(F)(F)C(F)(F)F | 19.2 µM (active) and 17.4 µM (active) | inactive |
| C[C@@H]1C[C@H]2[C@@H]3CCC4=CC(=O)C=C[C@]4(C)[C@@]3(F)[C@@H](O)C[C@]2(C)[C@@]1(O)C(=O)COP(=O)(O)O | – | inactive |
| CC[C@H](C)[C@@H](C(=O)O)n1sc2ccccc2c1=O | – | inactive |
| CC#C[C@]1(O)CC[C@H]2[C@@H]3CCC4=CC(=O)CCC4=C3[C@@H](c3ccc(N(C)C)cc3)C[C@@]21C | – | inactive |
| OC1CCC(C2CCCCC2)CC1 (stereo not given) | – | inactive |
| NCC(F)(F)C(F)(F)C(F)(F)C(F)(F)C(F)(F)C(F)(F)C(F)(F)F | – | inactive |
| c1ccc2cc3c(ccc4ccccc43)cc2c1 | – | inactive |
| CCC(C)(C)C1CCC(O)CC1 (stereo not given) | – | inactive |
| CCCCOCCO | – | inactive |
| Oc1cccc(O)c1 | – | inactive |
